Measured values: PubChem BioAssay (EPA / NIEHS)
Records with an inconclusive call do not appear. Where a structure was tested more than once in an assay, its records may differ in their call. Activity calls are given as the source filed them. Rule for the calls, unless noted: active = hit-call score of the fitted dose curve at least 0.9, where 1 is the maximum; inactive = score below 0.9.

Legend:
[1] = CCTE_Shafer_MEA_dev_per_burst_spike_percent: CCTE's Neural Network Formation Assay for Percent of Spikes in a Burst, Shafer Lab (AID 2284032)
Summary of the method: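 Rat primary cortical neurons on 16-electrode MEA wells, dosed from plating day 0 for 12 days with renewal on DIV 5 and 9; spikes-in-bursts percentage averaged over bursting electrodes, collapsed as AUC across days 5, 7, 9, 12; loss direction versus DMSO.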

[2] = CCTE_Shafer_MEA_dev_burst_rate: CCTE's Neural Network Formation Assay for Burst Rate, Shafer Lab (AID 2284042)
Summary of the method: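 Exposure ran continuously over 12 days of network development in rat cortical cultures, with compound refreshed during full media changes on DIV 5 and 9. Single-electrode bursts per recording time, well-mean over active electrodes, trapezoidal AUC across days 5–12, fitted downward relative to DMSO.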

[3] = CCTE_Shafer_MEA_dev_per_burst_interspike_interval: CCTE's Neural Network Formation Assay for Burst Interspike Interval, Shafer Lab (AID 2284044);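 note: mean spike spacing inside bursts as AUC over recordings on days 5 7 9 12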;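 for AC50: potency for a decrease of within-burst interspike interval below DMSO level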
Summary of the method: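 Primary rat cortical neurons on 48-well MEA plates, exposed from day 0 through day 12, treatment renewed at DIV 5 and 9. Within-burst interspike interval recorded days 5, 7, 9, 12, well-averaged, summarised as AUC; negative fit versus DMSO.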

[4] = CCTE_Shafer_MEA_dev_burst_duration_mean: CCTE's Neural Network Formation Assay for Mean Burst Duration, Shafer Lab (AID 2284045)
Summary of the method: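 Read-out: average first-to-last-spike interval within single-electrode bursts, averaged over bursting electrodes per well, then summarised as area under the curve across days 5, 7, 9 and 12. Developing rat cortical networks were exposed from day 0.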

[5] = CCTE_Shafer_MEA_dev_interburst_interval_mean: CCTE's Neural Network Formation Assay for Mean Interburst Interval, Shafer Lab (AID 2284046);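 note: well-mean interburst interval of bursting electrodes as AUC over four recording days; curve fitted for decrease in interburst interval relative to DMSO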
Summary of the method: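 Primary rat cortical neurons on PEI-coated 48-well MEA plates (laminin added with cells at plating) (16 electrodes/well), exposed from plating day 0 with renewal at DIV 5 and 9. Mean inter-burst interval averaged over bursting electrodes, AUC across days 5, 7, 9, 12; DMSO baseline.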

[6] = CCTE_Shafer_MEA_dev_inter_network_spike_interval_mean: CCTE's Neural Network Formation Assay for Mean Inter-network Spike Interval, Shafer Lab (AID 2284047)
Summary of the method: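 Mean time between consecutive network-spike peaks, recorded extracellularly (adaptive spike detection) on DIV 5, 7, 9 and 12, summarized as trapezoidal AUC. Rat cortical cultures on MEAs dosed continuously days 0–12, re-dosed at feeds; loss-of-signal fit relative to DMSO.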

[7] = CCTE_Shafer_MEA_dev_network_spike_number: CCTE's Neural Network Formation Assay for Number of Network Spikes, Shafer Lab (AID 2284048);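 note: synchronized bursts across electrodes counted on days 5 7 9 12 and integrated as AUC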;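 for AC50: fit as a loss of signal meaning fewer network spikes than DMSO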
Summary of the method: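 Developing networks of primary rat cortical neurons are treated over 12 days starting at plating, with media and compound fully replaced on DIV 5 and 9. Network spike counts from four recording days are integrated as trapezoidal AUC.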

[8] = CCTE_Shafer_MEA_dev_network_spike_peak: CCTE's Neural Network Formation Assay for Mean Number of Electrodes in Network Spike, Shafer Lab (AID 2284049);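 for AC50: fitted for loss of signal meaning fewer electrodes in network spikes than DMSO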
Summary of the method: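 Rat cortical primary culture, 1.5 x 10^5 cells/well, 48-well MEA (16 electrodes/well). Dosing day 0 through DIV 12, full media/compound exchange DIV 5, 9. AxIS adaptive spike detection; AUC over days 5/7/9/12; loss-of-signal vs DMSO.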

[9] = CCTE_Shafer_MEA_dev_network_spike_duration_std: CCTE's Neural Network Formation Assay for Standard Deviation of Network Spike Duration, Shafer Lab (AID 2284052);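 note: hits are decreases in network spike duration SD versus DMSO vehicle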
Summary of the method: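 Network spike duration variability was collapsed across recordings on days 5, 7, 9 and 12 by trapezoidal area-under-curve and fitted downward against DMSO. Cultures were rat cortical neurons on PEI-coated MEA plates, dosed continuously from plating, refed with compound DIV 5/9.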

[10] = CCTE_Shafer_MEA_dev_per_network_spike_spike_number_mean: CCTE's Neural Network Formation Assay for Mean Number of Spikes in a Network Spike, Shafer Lab (AID 2284053);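 for AC50: fitted as decrease in spikes per network spike relative to DMSO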
Summary of the method: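 Mean spike count within each network spike, taken in a 0.05 s window at its peak, was recorded on days 5, 7, 9 and 12 and integrated as trapezoidal area under the curve. Rat cortical cultures on MEA plates received continuous compound from day 0, refreshed at medium changes on DIV 5 and 9.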

[11] = CCTE_Shafer_MEA_dev_active_electrodes_number: CCTE's Neural Network Formation Assay for Number of Active Electrodes, Shafer Lab (AID 2284040; active = hit-call score of the fitted dose curve at least 0.9, where 1 is the maximum;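 for AC50: potency for loss of active electrodes versus DMSO so lower counts are hits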)
Summary of the method: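 Primary rat cortical neurons on 16-electrode MEA wells, exposed from day 0 through day 12 with compound renewed at DIV 5 and 9 feeds. Active electrodes (mean firing ≥5 spikes/min) counted at DIV 5, 7, 9, 12; trapezoidal AUC across days, loss-of-signal versus DMSO.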

[12] = CCTE_Shafer_MEA_dev_bursting_electrodes_number: CCTE's Neural Network Formation Assay for Number of Bursting Electrodes, Shafer Lab (AID 2284043; active = hit-call score of the fitted dose curve at least 0.9, where 1 is the maximum;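 for AC50: potency is for loss of bursting electrodes relative to DMSO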)
Summary of the method: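 Read-out is the per-well number of electrodes bursting at least once every 2 minutes, recorded on days 5, 7, 9 and 12 and collapsed by trapezoidal area under the curve. Cultures were primary rat cortical neurons on MEA plates, treated continuously from plating.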

[13] = CCTE_Shafer_MEA_acute_synchrony_index: CCTE's Neural Acute Assay for Synchrony, Shafer Lab (AID 2284027);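 note: fitted for loss of signal so actives lower synchrony relative to DMSO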
Summary of the method: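 Readout is percent change in the unitless network synchrony index (0 low, 1 high) between a 40-min baseline and a 40-min recording in compound. Cultures were primary rat cortical neurons on MEAs, treated at 0.03-40 uM on DIV 13 or 15.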

[14] = CCTE_Deisenroth_AIME_384WELL_CTox_Active: Cytotoxicity Assessment (CTOX) in CCTE's 384-well Estrogen Receptor Transactivation Assay with AIME metabolic competence (metabolism positive), Deisenroth Lab (AID 2284037; active = hit-call score of the fitted dose curve at least 0.9, where 1 is the maximum;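 note: activity means signal loss indicating cell death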)
Summary of the method: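 Cytotoxicity in VM7Luc4E2 breast cells, 24 hour, measured as protease-substrate fluorescence loss, after 2-hour metabolic conditioning with induced rat hepatic S9 in alginate microspheres. Concentrations 0.002 - 200 uM, 10 points, bidirectional fitting.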

[15] = target: Estrogen receptor (Homo sapiens) (UniProt P03372); test: CCTE_Deisenroth_AIME_384WELL_LUC_Inactive: CCTE's 384-well Estrogen Receptor Transactivation Assay without AIME metabolic competence (ERTA luciferase; metabolism negative), Deisenroth Lab (AID 2284038; active = hit-call score of the fitted dose curve at least 0.9, where 1 is the maximum;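 note: VM7Luc4E2 breast cells given medium preincubated 2 h with S9-free microspheres; hits raise estrogen receptor luciferase signal so potencies reflect agonists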)
Sequence of Estrogen receptor (Homo sapiens) (P03372 whole entry, looked up): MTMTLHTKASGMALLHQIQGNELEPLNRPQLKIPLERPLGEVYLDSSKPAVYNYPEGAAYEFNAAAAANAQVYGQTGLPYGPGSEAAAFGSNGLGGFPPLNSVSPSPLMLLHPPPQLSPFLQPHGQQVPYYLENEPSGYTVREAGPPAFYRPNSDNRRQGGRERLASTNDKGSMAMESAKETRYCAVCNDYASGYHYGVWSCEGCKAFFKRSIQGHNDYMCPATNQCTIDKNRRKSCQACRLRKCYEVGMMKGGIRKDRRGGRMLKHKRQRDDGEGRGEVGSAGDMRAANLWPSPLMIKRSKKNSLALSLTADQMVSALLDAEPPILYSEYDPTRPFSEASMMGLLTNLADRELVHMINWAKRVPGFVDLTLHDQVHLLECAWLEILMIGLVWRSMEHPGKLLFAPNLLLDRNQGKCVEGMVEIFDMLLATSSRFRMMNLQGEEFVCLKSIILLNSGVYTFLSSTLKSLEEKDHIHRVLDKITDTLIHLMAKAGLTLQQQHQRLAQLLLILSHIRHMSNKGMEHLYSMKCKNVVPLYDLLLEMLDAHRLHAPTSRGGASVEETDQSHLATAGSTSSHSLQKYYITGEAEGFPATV
Summary of the method: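 Metabolism-negative mode: chemicals (10-point, 0.002–200 uM) held 2 h with alginate-water microspheres, then conditioned medium applied to VM7Luc4E2 cells for 24 h. Luciferase induction referenced to 17beta-estradiol.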

[16] = target: Estrogen receptor (Homo sapiens) (UniProt P03372); test: CCTE_Deisenroth_AIME_96WELL_LUC_Inactive: CCTE's 96-well Estrogen Receptor Transactivation Assay without AIME metabolic competence (ERTA luciferase; metabolism negative), Deisenroth Lab (AID 2284025; active = hit-call score of the fitted dose curve at least 0.9, where 1 is the maximum)
Summary of the method: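 VM7Luc4E2 breast cells, luciferase read 24 h after dosing with medium pre-incubated 2 h on alginate-water lids (metabolism negative). 10-point series 0.002–200 uM, single technical replicate, n≥4; fit relative to 17beta-estradiol.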

[17] = CCTE_Deisenroth_AIME_96WELL_CTox_Active: Cytotoxicity Assessment (CTOX) in CCTE's 96-well Estrogen Receptor Transactivation Assay with AIME metabolic competence (metabolism positive), Deisenroth Lab (AID 2284028; active = hit-call score of the fitted dose curve at least 0.9, where 1 is the maximum)
Summary of the method: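 Chemicals (0.002–200 uM) were first incubated 2 h with alginate-immobilized phenobarbital/beta-naphthoflavone-induced male rat liver S9; conditioned medium then went onto VM7Luc4E2 cells for 24 h, with viability read by protease-substrate fluorescence, fitted bidirectionally.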

[18] = CCTE_Deisenroth_AIME_384WELL_CTox_Inactive: Cytotoxicity Assessment (CTOX) in CCTE's 384-well Estrogen Receptor Transactivation Assay without AIME metabolic competence (metabolism negative), Deisenroth Lab (AID 2284039; active = hit-call score of the fitted dose curve at least 0.9, where 1 is the maximum;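 note: cell viability via live-cell protease substrate cleaved to fluorescent probe; cells exposed 24 h to medium preincubated 2 h with alginate-water beads without S9; loss of fluorescence signal means loss of viability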)
Summary of the method: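 Fluorescent protease-substrate viability readout after 24 h exposure of VM7Luc4E2 cells to conditioned medium. Chemicals (0.002–200 uM) first sat 2 h over alginate-water beads, no S9. Data fitted bidirectionally, loss of signal meaning viability loss.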

Measured: AC50

FC(F)=C(F)OC(F)(F)C(F)(F)C(F)(F)F
inactive: [1] | [2] | [3] | [4] | [5] | [6] | [7] | [8] | [9] | [10]

COC(F)(F)C(F)(C(F)(F)F)C(F)(F)F
not listed: [13] | [14] | [15] | [16] | [17] | [18]
inactive: all other assays above

CO[Si](OC)(OC)c1ccccc1
inactive: [13] | [14] | [15]

COc1ccc(-c2coc3cc(O)ccc3c2=O)cc1
active: [16] 5.41 µM
inactive: [17]

CN1C(=O)N(C)C(O)C1O (stereo unspecified)
inactive: [13]

N[C@H]1C(O)O[C@H](CO)[C@H](O)[C@@H]1O (stereo partly specified)
active: [12] 24.8 µM | [3] 2.98 µM | [8] 25.4 µM | [10] 25.6 µM
inactive: [1] | [2] | [4] | [5] | [6] | [7] | [9]

CCCCCCCCCCOS(=O)(=O)O
inactive: [15]
active: [14] 19.8 µM | [18] 19.8 µM

CCCCCc1ccc(Cl)cc1
inactive: [14] | [15]

CCCCC(CC)COC(=O)c1ccccc1O (stereo unspecified)
inactive: [13]

CC1(C)S[C@@H]2[C@H](NC(=O)COc3ccccc3)C(=O)N2[C@H]1C(=O)O
not listed: [13] | [14] | [15] | [16] | [17] | [18]
inactive: all other assays above

Nc1ncn([C@@H]2O[C@H](CO)[C@@H](O)[C@H]2O)c(=O)n1
inactive: [1] | [11] | [2] | [12] | [3] | [4] | [5] | [6] | [7] | [8] | [9] | [10]
active: [13] 9.61 µM | [11] 2.13 µM | [12] 1.34 µM | [3] 2.4 µM | [7] 2.26 µM | [8] 4.18 µM | [10] 2.56 µM
